Out of some 64,000 compounds screened, about 2,200 (3.4%) were called active. What follows is part of a selection rich in actives, with near analogues and random picks from the rest. Values without a mark were called inactive.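 How the source made its calls: active means calcium fluorescence response, raw or row-and-column corrected B-score, differing from the plate sample mean either way at a set confidence level, mostly lower; inactive means the rest.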
What follows are compounds tested against Muscarinic acetylcholine receptor M1 (Rattus norvegicus) (UniProt P08482) (assay: blocks the rat M1 muscarinic receptor response to acetylcholine (AID 628)). Details: CHO-M1 cells, Fluo-4 calcium, ACh EC80 antagonist mode; at 10 µM; stronger effect = lower value.
Chain of Muscarinic acetylcholine receptor M1 (Rattus norvegicus) (P08482 whole entry, looked up): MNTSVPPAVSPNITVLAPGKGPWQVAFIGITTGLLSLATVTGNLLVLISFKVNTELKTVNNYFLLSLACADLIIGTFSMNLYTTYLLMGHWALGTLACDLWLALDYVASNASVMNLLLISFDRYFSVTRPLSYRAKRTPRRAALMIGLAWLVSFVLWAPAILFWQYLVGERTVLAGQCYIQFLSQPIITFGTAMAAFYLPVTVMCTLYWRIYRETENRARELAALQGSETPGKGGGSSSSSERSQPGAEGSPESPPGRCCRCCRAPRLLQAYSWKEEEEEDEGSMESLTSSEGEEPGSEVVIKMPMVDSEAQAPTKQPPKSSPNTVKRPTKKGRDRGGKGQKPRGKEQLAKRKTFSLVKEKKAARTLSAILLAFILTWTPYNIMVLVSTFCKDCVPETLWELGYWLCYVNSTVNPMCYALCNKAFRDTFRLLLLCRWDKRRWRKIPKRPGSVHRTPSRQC
`Cc1ccc2oc(=O)c3cnn(CC(=O)N4CCN(c5ccccn5)CC4)c3c2c1` was tested, and the B-score was 0.00225. For `Cc1cc(C)cc(NC(=O)C2CCN(c3nc(C)cc(C)n3)CC2)c1`, the B-score was 0.673. With `CCC(=O)Nc1ccc2c(c1)nc(CCN1CCN(C)CC1)n2C` the B-score was 0.254. With `O=C(NCCCCO)C(F)(F)C(F)(F)C(F)(F)C(=O)NCCCCO` the B-score was 0.234. Work on `CCCC(=O)Nc1ccc(Cl)c(NC(=O)c2ccc(Br)o2)c1` yielded a B-score of 0.768. For `COc1ncnc2c1N=C1CC(C)(C)CC(N)=C1S2`, the B-score was -3.02 (active). `CC1(C)Cc2c(sc3nc4n(c(=N)c23)CCCCC4)CO1` was tested, and the B-score was -2.66 (active). With `O=C(CN(c1ccc2c(c1)OCCO2)S(=O)(=O)c1ccccc1)Nc1ccc2c(c1)OCO2` the B-score was 0.461. `Cn1c(SCc2nc3ccccc3s2)nnc1-c1ccc2c(c1)OCO2` gave a B-score of 0.0691. With `COc1ccc(Cl)cc1NC(=O)c1oc(C)nc1C` the B-score was -0.215. Work on `COc1ccc(CNC(=O)c2cc3c(=O)n4ccccc4nc3n(CC3CCCO3)c2=N)cc1` (stereo not drawn) yielded a B-score of -1.29. `COc1cc(-c2noc(C3CCCN(S(=O)(=O)c4cccc(Cl)c4)C3)n2)cc(OC)c1OC` (stereo not drawn) showed a B-score of 0.77. `COCCNC(=O)C(C#N)c1nc2ccccc2nc1N1CCN(Cc2ccc3c(c2)OCO3)CC1` (stereo not drawn) showed a B-score of 0.357. With `COc1cc(-c2nc(S(=O)(=O)c3ccc(Cl)cc3)c(N(C)C)o2)cc(OC)c1OC` the B-score was 0. Work on `CCOC(=O)c1cccc(NC(=O)C2CCCN(S(=O)(=O)c3cnc[nH]3)C2)c1` (stereo not drawn) yielded a B-score of 0.994. `CCCCCC(=O)Nc1ccc2oc(-c3ccncc3)nc2c1` gave a B-score of 0.442. Work on `Cc1cc(NC(=O)COc2ccc(Cl)cc2Cl)n(CCC#N)n1` yielded a B-score of -0.163. With `O=C(c1ccc(-n2cnnn2)cc1)N1CCN(C(c2ccccc2)c2ccccc2)CC1` the B-score was -10.9 (active). Compound `C=CCn1c(=N)n(CC(O)COc2ccc(OC)cc2)c2ccccc21` (stereo not drawn) has a B-score of 0.0139. With `COc1cccc(NC(=O)Cn2cnc3sc(C)c(S(=O)(=O)N4CCN(C)CC4)c3c2=O)c1` the B-score was 0.144. Compound `CC(=C1C(=O)c2ccccc2C1=O)N1CCN(c2ccccn2)CC1` has a B-score of 0.0748. Work on `CNC(=O)CSc1nnnn1-c1ccc(C)cc1C` yielded a B-score of -0.461. `O=C1CCCC2=C1C(c1cccs1)n1nc(SCc3ccccc3)nc1N2` (stereo not drawn) was tested, and the B-score was 1.97. Work on `O=C(CSc1nnnn1-c1ccc2c(c1)CCC2)Nc1ccc2c(c1)OCCO2` yielded a B-score of -1.02. `CCc1ccc2oc(=O)cc(CN3CCCCC3C)c2c1` (stereo not drawn) was tested, and the B-score was -0.803. Work on `COC(=O)Nc1c(C)n(C)n(-c2ccccc2)c1=O` yielded a B-score of -0.678. Compound `CC(=O)OC(C(=O)NC1CCCCC1)c1ccccc1` (stereo not drawn) has a B-score of 0.565. In the case of `O=C(CCn1c(=O)[nH]c2ccccc2c1=O)NCCCN1CCN(c2cccc(Cl)c2)CC1`, the B-score is reported as -1.14. For `CC(C)(C)NC(=O)C(c1ccco1)N(Cc1ccc2c(c1)OCO2)C(=O)Cn1nnc2ccccc21` (stereo not drawn), the B-score was -0.446. For `CCOc1ccccc1C(=O)NCCCn1ccnc1`, the B-score was -0.947 (active). `CC(=O)Nc1ccc(-c2cn3cccnc3n2)cc1` gave a B-score of -0.0342. In the case of `COc1ccccc1OCCOc1ccc(/C=N/n2cnnc2)cc1`, the B-score is reported as -2.39 (active). `CC1(C)CN=C(N2CCN(c3ncnc4sc5c(c34)CCCC5)CC2)S1` was tested, and the B-score was -3.91 (active). For `c1ccc(CCN2CN=C(Nc3nc4ccccc4o3)NC2)cc1`, the B-score was 0.0039. With `CC1Cc2nc(SCC(=O)Nc3ccccc3F)n(C)c(=O)c2S1` (stereo not drawn) the B-score was -0.851. `Cn1cc(S(=O)(=O)N2CCC(Cc3ccccc3)CC2)c(=O)n(C)c1=O` showed a B-score of 1.21. `CCOC(=O)C(C(=O)OCC)C(C#N)c1ccccc1` (stereo not drawn) showed a B-score of 0.000361. Work on `O=C(CN1CCN(c2ccc(F)cc2)CC1)Nc1cccc(C(F)(F)F)c1` yielded a B-score of -1.83. `O=C(CC(Cc1ccccc1)C(=O)O)NCCc1ccc2c(c1)OCO2` (stereo not drawn) gave a B-score of -0.392. In the case of `C=CCSc1nc2ccccc2[nH]1`, the B-score is reported as -3.2 (active). For `COc1ccc(-c2nc3n(c2Br)CCC3)cc1`, the B-score was 0.807. With `COC(CCN(C)C)(c1ccccc1)c1ccccc1` the B-score was -11.2 (active). Work on `CC(=O)c1c(N2CCOCC2)nc(=S)n(-c2cc(C)ccc2C)c1C` yielded a B-score of -0.429. For `Cc1ccccc1C(OCC(O)CN1CCCCC1CCO)c1ccccc1` (stereo not drawn), the B-score was -3.65 (active). `CCCN1CC=C2C(C#N)=C(N)C(C#N)(C#N)C(c3cc(OC)ccc3OC)C2C1` (stereo not drawn) was tested, and the B-score was -2.33 (active). In the case of `Cc1nc2sc(C(c3ccco3)N3CCC4(CC3)OCCO4)c(O)n2n1` (stereo not drawn), the B-score is reported as 0.231. Work on `COc1ccc(-n2nnnc2SCC(=O)c2ccc(OC)c(OC)c2)cc1` yielded a B-score of -0.785. For `N#Cc1c(NC(=O)CCCN2C(=O)c3ccccc3C2=O)oc(-c2ccccc2)c1-c1ccccc1`, the B-score was 2.29 (active). For `CCOC(=O)N1CCN(C(=O)C2CC(c3ccc(F)cc3)=NO2)CC1` (stereo not drawn), the B-score was 1.56. In the case of `CCC/C(O)=C1\C(=O)CC(C)(C)CC1=Nc1ccccc1OC`, the B-score is reported as -1.93 (active). With `O=C(c1cnn2ccccc12)N1CCc2ccccc21` the B-score was -0.297. In the case of `Cc1cc(C(=O)COC(=O)c2cccs2)c(C)n1-c1c(C)n(C)n(-c2ccccc2)c1=O`, the B-score is reported as -1.28. For `Cc1ccc(OCC(O)CN2CCN(CC(O)COc3ccc(C)cc3Cl)CC2)c(Cl)c1` (stereo not drawn), the B-score was 0.987. In the case of `COc1ccc(S(=O)(=O)Nc2ccc(S(=O)(=O)N3CCCCC3)cc2)cc1OC`, the B-score is reported as 0.8. `CCOC(=O)Cc1csc(NC(=O)CSc2nc(C)cc(=O)[nH]2)n1` was tested, and the B-score was -0.287. Work on `Cc1cccn2c(=O)c3cc(C#N)c(=O)n(CCCN4CCOCC4)c3nc12` yielded a B-score of -0.356. `Cc1ccc(N2CCN(S(=O)(=O)c3ccc(F)cc3)CC2)c(C)c1` was tested, and the B-score was 1.98 (active). `O=C(Nc1cccc(F)c1)c1ccc(S(=O)(=O)N2CCCC2)cc1` was tested, and the B-score was -0.622. `O=C(Cc1cccs1)N1CCCC(c2nc(-c3ccc(S(=O)(=O)N4CCCC4)cc3)no2)C1` (stereo not drawn) was tested, and the B-score was -2.63 (active). Compound `Fc1ccc2[nH]c3c(N4CCN(Cc5ccc6c(c5)OCO6)CC4)ncnc3c2c1` has a B-score of -0.265. Compound `COc1ccc(N2CCN(Cc3cc(=O)oc4ccc5ccccc5c34)CC2)cc1` has a B-score of 0.836. In the case of `COc1ccc(C(CC(=O)O)NC(=O)Cc2ccccc2)cc1` (stereo not drawn), the B-score is reported as -0.777. `COC(=O)c1ccc(C2C3=C(Nc4nnnn42)c2ccccc2OC3)cc1` (stereo not drawn) was tested, and the B-score was -2.33 (active). `O=C(CCS(=O)(=O)c1ccccc1)Nc1nc2c(s1)CCCC2` was tested, and the B-score was 1.02. `COc1ccc(NC(=O)Nc2cccc3cccnc23)cc1` was tested, and the B-score was -0.447. With `COC(=O)NC1(C(F)(F)F)NC(=O)N(C2CCCCC2)C1=O` (stereo not drawn) the B-score was -0.0429. With `CCCCNC(=O)CSc1nnc(-c2ccco2)n1C` the B-score was -0.326. In the case of `Cc1c(C(=O)Nc2ccccc2Cl)oc2ccc(S(=O)(=O)N3CCC4(CC3)OCCO4)cc12`, the B-score is reported as 2.7 (active). `CCn1c(Cc2ccccc2)nnc1SCC(=O)Nc1ccccc1` gave a B-score of -0.642. Compound `CNC(=O)CN1C(=O)c2ccccc2S1(=O)=O` has a B-score of 0.00139. Compound `COc1ccc(F)cc1S(=O)(=O)Nc1ccc2c(c1)OCO2` has a B-score of 0.86. For `Cc1nc2c(-c3ccc(F)cc3)c(C)nn2c(C)c1CCC(=O)N1CCN(c2ccccn2)CC1`, the B-score was -2.78 (active). In the case of `CCCN1CCN(C(=O)Cn2ncc3ccccc32)CC1`, the B-score is reported as -0.673. With `CC(C)Oc1ccc(C(=O)Nc2cc(=O)n(C)c(=O)n2C)cc1` the B-score was -0.0919. Compound `c1ccc(-c2nnc3n2NC(c2ccc4c(c2)OCO4)S3)cc1` (stereo not drawn) has a B-score of -0.212. For `CCOC(=O)C1CCN(C(=O)c2oc3ccc(S(=O)(=O)N4CCCCCC4)cc3c2C)CC1`, the B-score was -0.942. `COc1cccc(-c2nnc(N(C)C(=O)c3ccno3)s2)c1` gave a B-score of 0.344. Work on `Cc1nc2ncnn2c(C)c1CCC(=O)N1CCN(C(=O)c2ccco2)CC1` yielded a B-score of -0.557. In the case of `COC(=O)C1(S(=O)(=O)C2(C(=O)OC)CCCC2)CCCC1`, the B-score is reported as -0.00987. Compound `CCc1nnc(NC(=O)CCC(=O)O)s1` has a B-score of 0.852. With `COC(=O)C1=C(C)Nc2ncnn2C1c1ccco1` (stereo not drawn) the B-score was 0.342. With `CC(=O)OC(C)C[N+](C)(C)C` (stereo not drawn) the B-score was -11.2 (active). In the case of `Cc1ccc(C)c2[nH]c(=O)c(CCNC(=O)CC(C)C)cc12`, the B-score is reported as 0.426. `O=c1c2c(nc3n1CCCCC3)sc1c(O)cccc12` showed a B-score of -0.992. Compound `Cn1c(-c2ccc(F)cc2)cnc1SCC(=O)NCc1ccco1` has a B-score of 0.325. Work on `COc1ccc(OCC(=O)OCCN(C)C)cc1` yielded a B-score of 0.389. `CCOc1ccccc1N=C1NC(=O)CS1` gave a B-score of 0.266. `N#Cc1ccccc1-n1c(N)c(C(=O)N2CCCC2)sc1=S` was tested, and the B-score was 0.0882. Work on `Cc1cccc(C)c1NC(=O)N1CC=C(n2c(=O)[nH]c3ccccc32)CC1` yielded a B-score of 0.257. For `CCOC(=O)c1[nH]c2ccc(OC)cc2c1NC(=O)CCN1CCN(Cc2ccccc2)CC1`, the B-score was -4.59 (active). In the case of `CS(=O)(=O)N(CC(=O)N1CCOCC1)c1ccc2c3c(cccc13)CC2`, the B-score is reported as 0.0978. In the case of `COC(=O)c1cc(Cl)c(NC(=O)c2ccco2)cc1OC`, the B-score is reported as 0.0739. In the case of `COc1ccc(-n2ncc3c(N4CCCc5ccccc54)ncnc32)cc1`, the B-score is reported as 0.508. Work on `CCN1C(=O)/C(=C\N2CCN(c3ccccc3)CC2)SC1=S` yielded a B-score of 0.399. `CCC1C(C#N)=C(SC)NC2=C1C(=O)CC(C)(C)C2` (stereo not drawn) gave a B-score of -0.0322. In the case of `c1ccc2c(c1)OCC(CNc1ncnc3nc[nH]c13)O2` (stereo not drawn), the B-score is reported as -5.49 (active). In the case of `CCC(=O)c1ccc(OCC(O)CN2CC(C)OC(C)C2)cc1` (stereo not drawn), the B-score is reported as 0.0196. Compound `CCCCNc1nc2c(c(=O)n(C)c(=O)n2C)n1Cc1cccc(OC)c1` has a B-score of -0.0697.

— PubChem BioAssay AID628 (Vanderbilt High Throughput Screening Facility, 2007)
